Reference: PMC5540273 (PLoS ONE, 2017)

Key:
Conditions in all cases: concentration: 1 μM, replicates: in singlicate; n = 1
PKAC-beta = test system: T1, PKAC-beta
T1 construct: gene PRKACB

PKMYT1 = test system: PKMYT1
PKN1 = test system: PKN1
PKN2 = test system: PKN2
PLK1 = test system: PLK1
PLK2 = test system: PLK2
PLK3 = test system: PLK3
PLK4 = test system: PLK4
PRKCD = test system: PRKCD
PRKCE = test system: PRKCE
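Also: KINOMEscan kinase panel screen.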

Row | SMILES | %Inh (PKAC-beta) [%] | %Inh (PKMYT1) [%] | %Inh (PKN1) [%] | %Inh (PKN2) [%] | %Inh (PLK1) [%] | %Inh (PLK2) [%] | %Inh (PLK3) [%] | %Inh (PLK4) [%] | %Inh (PRKCD) [%] | %Inh (PRKCE) [%]
1 | CC[C@@H]1CO[C@H](C(=O)Nc2ccccc2)CN1c1cc(-c2ccc3c(N)n[nH]c3c2)nc(NC)n1 [GSK2376236] | 73 | 0 | 85 | 0 | 0 | 0 | 0 | 0 | 0 | 3
2 | COC(=O)C(NC(=O)NC1CCN(c2ccnc(Nc3ccc(F)cc3)n2)C1)c1ccccc1 (stereo not shown) [GSK1379712] | 0 | 0 | 18 | 0 | 13 | 3 | 4 | 1 | 0 | 18
3 | Cn1cncc1-c1cc2c(Nc3ccc(OCc4ccccc4)cc3)ncnc2cn1 [GW281179] | 7 | 0 | 0 | 0 | 0 | 0 | 0 | 0 | 3 | 4
4 | COc1ccc(-c2coc3ccc(-c4nnc(C)o4)cc23)cc1 | 8 | 1 | 7 | 18 | 0 | 0 | 0 | 2 | 5 | 2
5 | Cc1ccc(NC(=O)Nc2ccccc2F)cc1-c1ccc(C(=O)Nc2ccncc2)cc1 [GSK1398477] | 32 | 18 | 26 | 12 | 5 | 0 | 0 | 0 | 19 | 4
6 | CCn1c(-c2ccccc2)nc2cnccc21 [SB-733416] | 3 | 30 | 0 | 0 | 0 | 0 | 0 | 0 | 8 | 22
7 | Nc1nccc(-c2c(-c3ccc(F)cc3)ncn2C2CCN(Cc3ccccc3)CC2)n1 [SB-219980] | 0 | 26 | 0 | 0 | 12 | 28 | 10 | 8 | 0 | 1
8 | CCn1c(-c2c(N)noc2C)nc2cnccc21 [SB-737856] | 0 | 0 | 29 | 0 | 0 | 0 | 0 | 0 | 0 | 0
9 | Cc1ccccc1-c1cc(-c2c[nH]nc2-c2ccccn2)ccn1 [GW680061] | 0 | 0 | 0 | 0 | 0 | 0 | 0 | 0 | 0 | 10
10 | Cc1nccc(-c2c(-c3ccc(F)cc3)ncn2CCCN2CCOCC2)n1.Cl [SB-282975] | 0 | 0 | 19 | 1 | 44 | 21 | 5 | 3 | 31 | 11
11 | Fc1ccc(-c2nc[nH]c2-c2ccncc2)cc1 [SB-217360] | 0 | 9 | 0 | 0 | 9 | 21 | 36 | 4 | 8 | 0
12 | CC(C)c1ccc(O)cc1Nc1ccnc2ccc(C(F)(F)F)cc12 [GW482059] | 16 | 0 | 36 | 0 | 0 | 0 | 0 | 0 | 0 | 0
13 | COc1ccc(Nc2nccc(-c3ccc(NC(=O)c4cc5cc(F)ccc5[nH]4)cc3)n2)cc1 [GSK1229496] | 0 | 0 | 13 | 0 | 0 | 0 | 0 | 0 | 0 | 6
14 | Cc1c(Cn2c(C)c(C)n3c(=O)cc(N4CCOCC4)nc23)cccc1C(F)(F)F [GSK2328680] | 0 | 17 | 0 | 0 | 0 | 100 | 0 | 0 | 0 | 0
15 | CC(=O)c1cccc(NC(=O)NC2CCN(c3ccnc(Nc4ccc(F)cc4)n3)C2)c1 (stereo not shown) [GSK1379710] | 0 | 3 | 31 | 0 | 7 | 0 | 9 | 0 | 0 | 15
16 | Nc1cccc(-c2ccc3c(N)n[nH]c3c2)n1 [GSK2192730] | 0 | 0 | 37 | 0 | 0 | 0 | 0 | 8 | 0 | 0
